A selection: hits, their analogues and other compounds. The true share with any hit is near 2.8%.
PI4K2A block – inhibitors of human PI4K2A; purified PI4K2A, ADP-Glo luminescence, 1 h; stronger effect = lower value; 0.13% of 420,000 active; Q9BTU6; activity change, negative = inhibition, % at 76.9 µM; in the data active = activity change below about -50%; inconclusive = mostly about -30% to -49%;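 also: -100% = wells without enzyme as full effect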
Target sequence (Q9BTU6 whole entry, looked up): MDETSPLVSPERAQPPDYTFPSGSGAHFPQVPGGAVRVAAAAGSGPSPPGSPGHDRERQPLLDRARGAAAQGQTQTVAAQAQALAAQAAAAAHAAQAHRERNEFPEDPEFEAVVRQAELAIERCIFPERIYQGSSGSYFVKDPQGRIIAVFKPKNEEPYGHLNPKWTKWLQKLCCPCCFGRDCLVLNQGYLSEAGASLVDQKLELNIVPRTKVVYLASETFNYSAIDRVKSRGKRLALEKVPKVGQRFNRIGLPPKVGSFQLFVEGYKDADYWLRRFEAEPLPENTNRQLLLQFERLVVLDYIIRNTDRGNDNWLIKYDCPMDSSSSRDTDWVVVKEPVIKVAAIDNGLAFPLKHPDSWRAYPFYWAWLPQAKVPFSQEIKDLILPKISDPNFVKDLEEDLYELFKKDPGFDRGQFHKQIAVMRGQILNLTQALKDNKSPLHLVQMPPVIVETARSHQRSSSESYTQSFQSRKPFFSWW
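ADP-Glo luminescence measured ADP generated by PI4K2A enzyme (4 ug/mL before mixing) with 1.2 mM PI substrate (pre-mix) and 300 microM ATP (pre-mix). Tris pH7.5 buffer with MgCl2, Triton X-100; 1 h reaction at ambient temperature.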
Pol kappa inh – inhibitors of human DNA polymerase kappa; purified Pol kappa, fluorescent DNA synthesis assay, 10 min; Potency, µM (doses to about 107 µM), inactives show top-dose activity, negative = inhibition, hits mostly inhibitors; 0.53% of 400,000 active; AID 588579; also: potency is read from the fitted curve at half-maximal effect; % is scaled to controls: 0 for no effect and ±100 for the full control effect
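10 nM Pol kappa was preincubated with compounds for 15 min at room temperature. Reaction started with 50 nM (final) substrate. Fluorescence read kinetically at 0 and 10 min.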
POLI inh – inhibitors of human DNA polymerase iota; AID 588590; 1% of 390,000 active; Pol iota fluorescent replication assay, 10 min; Q9UNA4; Potency, µM (highest dose often 115 µM), inactives show top-dose activity, negative = inhibition, usual class: inhibitors; also: potency is read from the fitted curve at half-maximal effect
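Pol iota at 10 nM preincubated 15 min with compounds at room temperature; reaction started with fluorescent substrate, 50 nM final. Fluorescence read kinetically at 0 and 10 min; buffer-only wells as negative control.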
POLH inh – inhibitors of human DNA polymerase eta. Q9Y253. recombinant Pol eta, fluorescent DNA replication assay. Potency, µM (highest dose often 114 µM), without a hit: top-dose activity change, negative = inhibition, hits mostly inhibitors. 1.2% of 390,000 active. AID 588591; also: potency is read from the fitted curve at half-maximal effect; % is scaled to controls: 0 for no effect and ±100 for the full control effect
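Pol eta (10 nM) was preincubated with compounds for 15 min at room temperature, after which fluorescent replication substrate (50 nM final) was added to start the reaction. Fluorescence was read kinetically at 0 and 10 min.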
PI5P4Ka inh – inhibitors of human PI5P4K alpha; PI5P4Kalpha enzyme, ADP-Glo luminescence, 60 min; stronger effect = lower value; 1.2% of 330,000 active; max response, %; active = max response of -50% or lower; inconclusive = between -30% and -50%; inactive = -30% or higher; also: value at the top dose of about 77 µM; % is scaled to controls: 0 for no effect and ±100 for the full control effect
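Reactions run in 0.038 M HEPES pH 7.4, 0.28 mM EGTA, 0.1% CHAPS and 5% DMSO, with PI5P4Kalpha, substrate, compound and 5 microM ATP final, one hour at room temperature. Readout is ADP-Glo luminescence.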
Pol beta inh – inhibitors of human DNA polymerase beta | P06746 | Pol beta primer extension/strand displacement, fluorescence kinetic | Potency, µM (top dose mostly 114 µM), for inactives: at the top dose activity change, negative = inhibition, most hits filed as inhibitors | 1.3% of 340,000 active; also: potency is read from the fitted curve at half-maximal effect; % is scaled to controls: 0 for no effect and ±100 for the full control effect
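Values derive from four-parameter Hill fits of normalized kinetic data: reads at 0 and 10 min following addition of 50 nM substrate to 10 nM Pol beta preincubated 15 min with compound.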
An asterisk follows results filed as active; i = inactive; ? = inconclusive; . = not tested or not shown; [ ] = remark or other dose. Unless noted, calls follow the shape of the dose curve; as a rule, active = well fitted inhibition curve with a large enough effect; inconclusive = small, poorly fitted or top-dose-only effect, or another doubt; inactive = no such curve, though single readings can be large or run the other way.

SMILES	PI4K2A block	Pol kappa inh	POLI inh	POLH inh	PI5P4Ka inh	Pol beta inh
Cc1cccc(C(=O)Nc2nnc(S(=O)(=O)N(C)Cc3ccc(Cl)cc3)s2)c1	-1	-1%	89µM*	-11%	.	24%
CC(C)CNC(=O)CCCc1c[nH]c2ccccc12	2	-4%	11%	-11%	6	52%
O=C(O)C1(C(=O)O)CCC1.[NH2-].[NH2-].[Pt+2]	-16	8.9µM*	.	.	.	.
O=C(CCCC1=NS(=O)(=O)c2ccccc2N1)N1CCN(c2ccccc2Cl)CC1	3	.	.	.	.	.
Cc1ccc(-n2sc3ccccc3c2=O)cc1S(=O)(=O)N1CCCCC1	?	2%	?	-4%	-111*	-25%
Cc1ccc(S(=O)(=O)/N=C2/NC(=O)/C(=C\c3ccco3)S2)cc1	-4	-8%	-5%	?	-13	-21%
Oc1c(Cl)cc(Cl)cc1Sc1cc(Cl)cc(Cl)c1O	-4	?	.	.	.	22µM*
CC(C)(C)c1cc(CN2CCN(CCO)CC2)cc(C(C)(C)C)c1O	15	0%	-14%	-1%	.	0.89µM*
Cc1cc(C)cc(N=Cc2ccc([N+](=O)[O-])s2)c1	-13	-19%	79µM*	32µM*	-4	?
Cc1cc(-c2ccccc2)c2c(=O)[nH][nH]c2n1	-1	-9%	79µM*	-18%	-8	0%
O=C(CN1C(=O)NC2(CCCCC2)C1=O)Nc1nc2c(F)cc(F)cc2s1	4	-21%	59%	?	-50*	.
O=C(O)c1[nH]c2ccc(Cl)cc2c1CC(=O)N1CCN(c2ccccc2)CC1	-9	0%	-7%	-3%	11	?
COc1ccccc1-c1n[nH]c(=S)n1Cc1ccccc1	0	-5%	-11%	-12%	-10	35%
Nc1c(S(=O)(=O)O)cc(NC(=O)c2ccccc2)c2c1C(=O)c1ccccc1C2=O	-29	-9%	?	18µM*	-77*	22µM*
COCCOC(=O)c1c(C)oc2ccc(NS(=O)(=O)c3ccc(C(=O)O)cc3)cc12	-7	-22%	-17%	11µM*	-2	35µM*
CS(=O)(=O)C1=NSC2=NC(=O)/C(=C\c3ccc(OC(=O)c4ccco4)c(Br)c3)C(=N)N21	7	-29%	?	50µM*	-73*	?
c1ccc(Sc2ccncc2)cc1	4	.	.	-15%	-6	.
Cc1cc(N)c2ccccc2[n+]1CCCCCCCCCCCCCC[n+]1c(C)cc(N)c2ccccc21	.	.	-123%[58.9 µM]	?	.	10µM*
CC1(C)[C@@H](OC(=O)CCC(=O)O)CC[C@]2(C)[C@H]3C(=O)C=C4[C@@H]5C[C@@](C)(C(=O)O)CC[C@]5(C)CC[C@@]4(C)[C@]3(C)CC[C@@H]12	-2	.	.	.	.	.
Cc1nc(N=Nc2cc(S(=O)(=O)O)ccc2S(=O)(=O)O)c(COP(=O)(O)O)c(C=O)c1O	.	2µM*	.	.	.	.
CC1CCN(C(=O)COC(=O)c2cc(Cl)c3c(c2)OCO3)CC1	0	2%	-6%	?	2	.
Cc1ccc(SCc2cc(=O)n3ccsc3n2)c(C)c1	.	.	.	.	.	28µM*
NC[C@H]1O[C@H](O[C@H]2[C@H](O[C@@H]3O[C@H](CO)[C@@H](O)[C@H]3O)C(O)[C@H](N)C[C@@H]2N)[C@H](N)[C@@H](O)[C@@H]1O (stereo partly drawn)	i	.	.	.	.	.
COC(=O)C1=C(SC)N(c2ccccc2)C(c2ccccc2)CC1=O (stereo not drawn)	1	89µM*	13%	-2%	5	0%
CCN(c1cccc(C)c1)C(CNS(=O)(=O)c1ccccc1)c1ccccc1 (stereo not drawn)	2	-15%	4%	.	.	-10%
SMILES	PI4K2A block	Pol kappa inh	POLI inh	POLH inh	PI5P4Ka inh	Pol beta inh
COc1ccc(C(=O)Nc2nnc(Cc3cccs3)s2)cc1OC	-5	-12%	-3%	-3%	-1	-2%
CCOc1cc(/C=C/c2cccc[n+]2C)ccc1OCC(=O)Nc1ccc(C)cc1	-1	?	?	-20%	10	13µM*
CCN(CC)CCn1c2ccccc2c2cnc(N=CN(C)C)c(C#N)c21	2	-33%	?	?	0	20µM*
Cc1ccc(C2NC(=S)N3C(c4ccc(C)cc4)NC(=S)N23)cc1 (stereo not drawn)	-12	.	.	-10%	-79*	.
CC(=O)N1CCN(C2=NC(=O)N(c3ccc(Br)cc3)C(=O)C2)CC1	-4	.	.	.	.	.
CC(=O)Nc1ccc(Nc2nc(C)c([N+](=O)[O-])c(Nc3ccccc3)n2)cc1	0	-2%	7%	-16%	-18	-26%
O=C(CSc1ncccn1)NC(=O)NCc1ccco1	1	-14%	79µM*	-11%	-2	?
O=C1CC2(CCCC2)CC(=O)N1CCCCNCC1COc2ccccc2O1 (stereo not drawn)	.	3%[19.4 µM]	.	.	.	.
O=C1N=c2ccccc2=C1c1sc(NS(=O)(=O)Cc2ccccc2)nc1O	-2	-33%	?	-17%	-54*	-4%
C/C=C\C=C/C(=O)Nc1cccc(C2=NOC3(C2)C[C@@H](C(N)=O)N(C(=O)CCCCC)C3)c1 (stereo partly drawn)	-7	-4%	-15%	-11%	-67*	?
Cc1cc(/C=C(\C#N)C(=O)Nc2ccccc2)c(C)n1-c1cccnc1	-1	-8%	65%	-5%	-4	-26%
COc1cc2nc(N3CCCCC3)nc(NC3CCN(Cc4ccccc4)CC3)c2cc1OC	.	9%	15%	.	.	.
O=C(CSc1nnnn1C1CC1)N1CCN(c2ccc(O)cc2)CC1	-14	?	45µM*	?	-5	.
CCN(CC)S(=O)(=O)c1ccc(C(=O)NNC(=O)c2csc(N3CCOCC3)n2)cc1	0	-7%	15%	-4%	-13	.
Cc1ccc(NC2=C/C(=N/S(=O)(=O)c3cccs3)c3ccccc3C2=O)cc1	-27	-4%	?	?	-23	-13%
CC1(C)Cc2c(C#N)c(NCc3ccco3)nc(-c3ccco3)c2CO1	-7	-45%	?	14µM*	?	?
COc1ccc(C(=O)c2ccc(O)cc2)c(O)c1O	.	2.2µM*	.	.	.	.
COc1cc(/C=N/N=C(N)N)ccc1OCc1ccc(Cl)cc1	-4	-11%	22%	-23%	-3	?
Cc1ccc(CNC(=O)Cn2nnc(C(=O)Nc3cccc(C)c3C)c2N)cc1	-2	-5%	13%	-18%	-2	2%
C=CC#CC[N+]1(CC#Cc2ccccc2)CCOCC1	-1	?	?	35µM*	-82*	4%
COc1ccc(Cl)cc1NC(=O)c1c(NCc2ccc(C)o2)sc2c1CCC(C)C2 (stereo not drawn)	-1	-13%[60.1 µM]	5%	-11%	.	1%
COC(=O)c1oc2ccccc2c1N	-1	-16%	?	11%	3	5%
O=C(O)c1c(Cl)c(Cl)c(Cl)c(Cl)c1-c1c2cc(I)c(=O)c(I)c-2oc2c(I)c(O)c(I)cc12	.	12µM*	.	.	.	.
CCN(CC)C(=O)c1ccc(COc2ccc(Cl)c(C)c2)o1	-6	0%	27%	-22%	12	89µM*

Screens as filed in PubChem BioAssay.
